From PubChem BioAssay (EPA / NIEHS) come the findings set out here.

Inconclusive results are not listed. Activity calls are given as the source filed them. The calls were made as follows, unless noted: active = hit-call score of the fitted dose curve at least 0.9, where 1 is the maximum; inactive = score below 0.9.

A short description of experiment [1]: ATG_TAL_CIS: Attagene CIS-FACTORIAL HepG2 Assay for human TAL Basal Promoter (AID 2282966).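 Also: background control endpoint measuring basal TAL promoter reporter mRNA not a specific factor.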 Particulars: HepG2 Attagene cis-factorial TAL promoter reporter; actives raise or lower the signal. The gist of the method: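 Fluorescence of labelled reporter cDNA fragments, resolved by capillary electrophoresis, gave the readout. Human HepG2 liver cells carried transiently transfected cis-element reporter units and were treated for 24 hours; activity was fitted bidirectionally against DMSO.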

Experiment [2] in a line: ATG_TGFb_CIS: Attagene CIS-FACTORIAL HepG2 Assay for human Transforming Growth Factor (TGF) (AID 2282967). The following applies: HepG2 Attagene CIS TGFb reporter, mRNA transcription; actives raise or lower the signal. The gist of the method: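 Transient MRTU transfection of HepG2 (FuGene 6). Dose 24 h. TriZol RNA, oligo(dT) RT, PCR, 6-FAM primer extension, HpaI cut, CE. Bidirectional fit, DMSO = baseline.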

Experiment [3] can be described thus: ATG_VDRE_CIS: Attagene CIS-FACTORIAL HepG2 Assay for human Vitamin D Receptor Element (VDRE) (AID 2282968). Particulars: HepG2 VDRE cis-reporter transcription, actives raise or lower the signal. The gist of the method:
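In transiently transfected HepG2 liver cells, gain or loss of reporter mRNA after 24 h exposure is scored relative to DMSO, using fluorescence detection by capillary electrophoresis of RT-PCR products.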

In experiment [4] the target is Nuclear receptor subfamily 1 group I member 3 (Homo sapiens) (UniProt Q14994). The experiment can be described thus: ATG_CAR_TRANS: Attagene TRANS-FACTORIAL HepG2 Assay for human Constitutive Androstane Receptor (CAR) (AID 2282969; active = hit-call score of the fitted dose curve at least 0.9, where 1 is the maximum;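 also: activators raise reporter mRNA above DMSO so AC50 marks induction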). The following applies: HepG2 Attagene TRANS-FACTORIAL CAR reporter. The gist of the method: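 Readout is reporter mRNA induction, quantified by fluorescent primer extension and capillary electrophoresis after RT-PCR. Cells were HepG2 transiently carrying chimeric NR-Gal4 constructs with GAL4-UAS reporters, treated for 24 h; activity scored upward from DMSO.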
Sequence of Nuclear receptor subfamily 1 group I member 3 (Homo sapiens) (Q14994 whole entry, looked up, the tested form may be a part): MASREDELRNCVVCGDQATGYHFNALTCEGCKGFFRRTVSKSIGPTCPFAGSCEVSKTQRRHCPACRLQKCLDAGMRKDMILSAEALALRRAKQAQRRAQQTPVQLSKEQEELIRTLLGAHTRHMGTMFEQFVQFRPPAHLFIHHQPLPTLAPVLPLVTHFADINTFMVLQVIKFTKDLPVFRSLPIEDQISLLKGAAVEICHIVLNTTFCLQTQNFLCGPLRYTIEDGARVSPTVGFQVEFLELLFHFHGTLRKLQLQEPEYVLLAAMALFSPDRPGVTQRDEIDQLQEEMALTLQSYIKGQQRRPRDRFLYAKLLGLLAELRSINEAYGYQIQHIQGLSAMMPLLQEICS

Experiment [5] has as its target Estrogen receptor (Homo sapiens) (UniProt P03372). The experiment can be described thus: ATG_ERa_TRANS: Attagene TRANS-FACTORIAL HepG2 Assay for human Estrogen Receptor alpha (ERa) (AID 2282970; active = hit-call score of the fitted dose curve at least 0.9, where 1 is the maximum). The following applies: HepG2 Attagene TRANS ERa GAL4 reporter, mRNA. The gist of the method:
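Human liver HepG2, transient transfection of multiple GAL4-UAS reporter units; TRANS format (exogenous NR-Gal4 chimera). 24 h dosing. Readout: reporter mRNA, RT-PCR, 6-FAM primer extension, HpaI digest, capillary electrophoresis. Positive direction vs DMSO.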

Experiment [6] concerns the target X-box-binding protein 1 (Homo sapiens) (UniProt P17861). The experiment can be described thus: ATG_Xbp1_CIS: Attagene CIS-FACTORIAL HepG2 Assay for human X-box Binding Protein 1 (XBP1) (AID 2282972). The following applies: HepG2 XBP1 cis-element reporter, Attagene multiplex; actives raise or lower the signal. The gist of the method: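 HepG2 cells transiently transfected with cis-regulated multiple reporter transcription units; endogenous transcription factor activity measured 24 hours after chemical dosing. Reporter mRNA quantified by RT-PCR, 6-FAM primer extension, HpaI digestion and capillary electrophoresis; bidirectional fitting versus DMSO.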

Experiment [7] is described as follows: ATG_M_19_TRANS: Attagene TRANS-FACTORIAL HepG2 Assay for M19 Transcription Factor (Internal Marker) (AID 2282974; active = hit-call score of the fitted dose curve at least 0.9, where 1 is the maximum). The following applies: HepG2 Attagene TRANS-FACTORIAL M19 internal marker reporter. The gist of the method:
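Multiplexed TRANS format: HepG2 liver cells bearing transient GAL4-UAS reporter units, chemical treatment 24 h, reporter transcripts quantified by RT-PCR plus capillary electrophoresis. DMSO defines baseline.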

A short description of experiment [8]: ATG_GAL4_TRANS: Attagene TRANS-FACTORIAL HepG2 Assay for GAL4 (Internal Marker) (AID 2282976; active = hit-call score of the fitted dose curve at least 0.9, where 1 is the maximum). Particulars: HepG2 Attagene TRANS GAL4 internal marker reporter. The gist of the method: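 First, HepG2 cells were transfected with reporter units under GAL4-UAS control. Next, they were treated with chemical for 24 h. Finally, RNA was reverse-transcribed, PCR-amplified, FAM-labelled and resolved by capillary electrophoresis, with induction scored against DMSO.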

For experiment [9], the target named is Estrogen-related receptor gamma (Homo sapiens) (UniProt P62508). The experiment in a line: ATG_ERRg_TRANS: Attagene TRANS-FACTORIAL HepG2 Assay for human Estrogen-Related Receptor gamma (ERRg) (AID 2282977; active = hit-call score of the fitted dose curve at least 0.9, where 1 is the maximum;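 also: hits increase reporter signal over DMSO so potencies reflect activators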). The following applies: HepG2 Attagene TRANS reporter, ERRg transactivation. The gist of the method: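 HepG2 cells transiently transfected with multiplexed GAL4-UAS reporter units and chimeric NR-Gal4 constructs were exposed to test chemicals for 24 h. Reporter mRNA was measured by RT-PCR, 6-FAM primer extension, HpaI digestion and capillary electrophoresis; gain-of-signal versus DMSO.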
Sequence of Estrogen-related receptor gamma (Homo sapiens) (P62508 whole entry, looked up, the tested form may be a part): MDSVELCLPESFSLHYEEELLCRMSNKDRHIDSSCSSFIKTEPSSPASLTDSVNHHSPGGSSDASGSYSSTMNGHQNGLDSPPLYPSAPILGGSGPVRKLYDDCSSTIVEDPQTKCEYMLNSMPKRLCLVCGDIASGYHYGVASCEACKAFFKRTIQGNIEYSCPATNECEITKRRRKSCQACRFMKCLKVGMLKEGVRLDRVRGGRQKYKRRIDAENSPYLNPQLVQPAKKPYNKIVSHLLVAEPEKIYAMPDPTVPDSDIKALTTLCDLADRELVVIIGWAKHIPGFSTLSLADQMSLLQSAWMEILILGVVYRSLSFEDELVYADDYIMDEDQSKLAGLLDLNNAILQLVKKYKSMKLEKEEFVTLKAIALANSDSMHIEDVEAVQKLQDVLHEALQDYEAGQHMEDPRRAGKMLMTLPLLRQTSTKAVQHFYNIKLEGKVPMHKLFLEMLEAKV

Experiment [10] addresses Steroid hormone receptor ERR1 (Homo sapiens) (UniProt P11474). The experiment in a line: ATG_ERRa_TRANS: Attagene TRANS-FACTORIAL HepG2 Assay for human Estrogen-Related Receptor alpha (ERRa) (AID 2282971; active = hit-call score of the fitted dose curve at least 0.9, where 1 is the maximum). Particulars: HepG2 Attagene TRANS reporter, ERRa transactivation. The gist of the method:
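Reporter transcript induction was quantified by RT-PCR and capillary electrophoresis of FAM-labelled, HpaI-cut products after 24 h treatment of HepG2 cells carrying transiently transfected GAL4-UAS reporter units and an exogenous ERRa-Gal4 fusion; activity scored as increase over DMSO.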

Sequence of Steroid hormone receptor ERR1 (Homo sapiens) (P11474 whole entry, looked up, the tested form may be a part): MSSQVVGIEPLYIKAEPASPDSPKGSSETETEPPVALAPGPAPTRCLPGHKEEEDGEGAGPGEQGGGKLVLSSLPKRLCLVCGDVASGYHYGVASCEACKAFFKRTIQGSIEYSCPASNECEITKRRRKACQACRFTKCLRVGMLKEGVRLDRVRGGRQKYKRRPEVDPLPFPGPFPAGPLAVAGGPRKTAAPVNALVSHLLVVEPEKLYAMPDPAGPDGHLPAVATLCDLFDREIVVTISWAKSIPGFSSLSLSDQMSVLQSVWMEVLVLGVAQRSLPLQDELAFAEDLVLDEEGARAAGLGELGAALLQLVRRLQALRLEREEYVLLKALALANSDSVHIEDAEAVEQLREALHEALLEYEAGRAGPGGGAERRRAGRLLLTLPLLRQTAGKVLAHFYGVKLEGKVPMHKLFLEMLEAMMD
Sequence of Estrogen receptor (Homo sapiens) (P03372 whole entry, looked up, the tested form may be a part): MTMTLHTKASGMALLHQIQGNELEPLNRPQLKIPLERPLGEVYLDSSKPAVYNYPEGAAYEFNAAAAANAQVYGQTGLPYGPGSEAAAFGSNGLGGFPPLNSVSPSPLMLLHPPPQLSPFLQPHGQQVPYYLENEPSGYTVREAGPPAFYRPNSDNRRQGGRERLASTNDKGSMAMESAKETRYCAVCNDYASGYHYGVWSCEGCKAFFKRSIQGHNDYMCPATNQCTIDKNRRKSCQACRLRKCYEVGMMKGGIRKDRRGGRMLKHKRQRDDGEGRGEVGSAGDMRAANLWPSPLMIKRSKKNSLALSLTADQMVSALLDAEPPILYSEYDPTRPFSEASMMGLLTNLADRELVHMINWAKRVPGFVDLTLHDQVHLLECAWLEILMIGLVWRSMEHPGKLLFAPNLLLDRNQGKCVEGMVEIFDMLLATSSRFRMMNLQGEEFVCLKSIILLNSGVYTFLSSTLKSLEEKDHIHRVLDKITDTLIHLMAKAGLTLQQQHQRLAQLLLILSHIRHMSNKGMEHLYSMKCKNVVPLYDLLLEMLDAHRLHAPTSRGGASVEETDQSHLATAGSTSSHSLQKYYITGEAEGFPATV
Sequence of X-box-binding protein 1 (Homo sapiens) (P17861 whole entry, looked up): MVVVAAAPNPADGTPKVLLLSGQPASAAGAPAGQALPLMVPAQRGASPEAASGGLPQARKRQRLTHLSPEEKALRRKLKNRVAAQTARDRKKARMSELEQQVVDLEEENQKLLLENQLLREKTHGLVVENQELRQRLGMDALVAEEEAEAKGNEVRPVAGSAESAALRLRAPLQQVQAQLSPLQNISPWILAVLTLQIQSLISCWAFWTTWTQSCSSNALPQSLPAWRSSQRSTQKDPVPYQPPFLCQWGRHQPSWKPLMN

Take `Cc1ncc([N+](=O)[O-])n1C`: the result in experiment [1], in [2], in [3], in [4], in experiment [5] and in experiment [6] was inactive. Besides, the call in experiment [7], in experiment [8] and in experiment [9] was inactive.

On to `CCCC(=O)C(C)=O`, for which the compound was classed as inactive in [1], in experiment [2], in [3], in experiment [4], in experiment [10] and in [6]. In experiment [9], the call was inactive.

Take `CCOC(=S)SSC(=S)OCC`: the call in experiment [1], in experiment [2], in [3], in experiment [4], in [5] and in [6] was inactive. In addition, the result in experiment [7] was inactive.

On to `Clc1sc(Cl)c(Cl)c1Cl`, for which the outcome in [1], in experiment [2], in [3], in experiment [4], in [5] and in experiment [6] was inactive. Besides, the compound was called inactive in [7] and in experiment [8].

`CCc1c(C)cc(N)c(CC)c1N`: the result in experiment [1], in [2], in [3], in experiment [4], in [5] and in experiment [10] was inactive. Besides, the result in experiment [6], in [7], in [8] and in [9] was inactive.

With `Cc1ccc(Nc2ccc(O)c3c2C(=O)c2ccccc2C3=O)cc1`, the compound was classed as inactive in experiment [1], in experiment [2], in experiment [3], in [4], in experiment [5] and in [6]. In experiment [7], the result was inactive.

For the compound `Cc1ccc(C=O)s1`, the result in [1], in experiment [2], in [3], in [4], in [10] and in experiment [6] was inactive. Further, the compound was classed as inactive in [7], in experiment [8] and in experiment [9].

As for `Nc1cccc(S(=O)(=O)c2cccc(N)c2)c1`, the compound was classed as inactive in experiment [1], in experiment [2], in [3], in experiment [4], in [5] and in experiment [10]. Moreover, the outcome in experiment [6] and in [9] was inactive.

Usually AC50 stands for the concentration giving half of the maximal activity seen. For the compound `CC1=CCC2C(C1)C2(C)C` (stereo not given), the result in experiment [1], in [2], in [3], in experiment [4] and in [6] was inactive. Further, in [5], the AC50 is 77.3 µM (active).

`C=C(C)C(=O)Nc1ccc(Cl)c(Cl)c1`: the result in [1], in [2], in experiment [4], in experiment [5], in experiment [6] and in experiment [7] was inactive. For the same compound, in experiment [8], the result was inactive. Besides, the half-maximal activity concentration (AC50) in experiment [3] was 20.6 µM (active).

In the case of `CCCCc1ccc(N)cc1`, the outcome in experiment [1], in experiment [2], in experiment [3], in experiment [4] and in experiment [6] was inactive. In experiment [5], the AC50 is 12.8 µM (active).

As to `c1ccc2c(c1)c1cccc3ccc4cccc2c4c31`, the compound was classed as inactive in [1], in [2], in experiment [3], in experiment [4], in [5] and in experiment [6]. Moreover, the compound was called inactive in experiment [7].

With `NCCNCCN`, the compound was called inactive in experiment [1], in experiment [2], in experiment [3], in experiment [4], in [10] and in experiment [6]. Moreover, the call in [7] and in experiment [8] was inactive.

For the compound `Cc1ccc2sc3cccc(C)c3c2c1`, the outcome in experiment [1], in [2], in [3], in [4], in [5] and in experiment [6] was inactive.

For `NC(=O)Nc1ccc(Cl)cc1`, the result in experiment [1], in experiment [2], in experiment [3], in experiment [4], in [5] and in experiment [10] was inactive. Also, the call in [6], in [7], in experiment [8] and in experiment [9] was inactive.

Turning to `COC(=O)c1ccc(C)cc1`, the compound was classed as inactive in experiment [1], in [2], in experiment [3], in [4], in experiment [5] and in experiment [6]. In experiment [8], the compound was classed as inactive.

On to `CNC[C@H](O)c1cccc(O)c1`, for which the outcome in experiment [1], in experiment [2], in [3], in [4], in [10] and in experiment [6] was inactive. The result in experiment [7] and in [8] was inactive.

In the case of `O=C(O)c1cccc(C(F)(F)F)c1`, the outcome in experiment [1], in experiment [2], in experiment [3], in experiment [4], in [5] and in experiment [6] was inactive. Moreover, the result in experiment [8] and in experiment [9] was inactive.

In the case of `CC(C)(C)c1n[nH]c(=S)n(N)c1=O`, the call in [1], in experiment [2], in experiment [3], in [4], in [5] and in experiment [10] was inactive. Moreover, the call in experiment [6] and in experiment [7] was inactive.

For the compound `COC(=O)OC`, the outcome in experiment [1], in experiment [2], in experiment [3], in [4], in experiment [10] and in experiment [6] was inactive. For the same compound, the compound was classed as inactive in experiment [7], in [8] and in [9].

Take `O=C1OC2(c3cc(Br)c(O)c(Br)c3Oc3c2cc(Br)c(O)c3Br)c2c(Cl)c(Cl)c(Cl)c(Cl)c21`: the AC50 in [1] is 26.1 µM (active); in [2] it was 58.4 µM (active); in [3] it was 16.4 µM (active). For the same compound, the compound was called inactive in experiment [4], in experiment [5], in [10], in experiment [6], in experiment [7] and in [8]. Moreover, the compound was classed as inactive in experiment [9].

On to `CCCC(=O)OCCC(C)CCC=C(C)C` (stereo not given), for which the result in [1], in experiment [2], in experiment [3], in experiment [4], in experiment [10] and in experiment [6] was inactive. In addition, the compound was called inactive in [7], in experiment [8] and in experiment [9].

With `CCC(O)CO` (stereo not given), the result in [1], in experiment [2], in experiment [3], in experiment [4], in experiment [5] and in experiment [6] was inactive. Also, the compound was classed as inactive in experiment [7] and in experiment [8].

`O=C1c2ccccc2C(=O)N1SC1CCCCC1`: the AC50 was 60.1 µM (active) in [1], 144 µM (active) in [2], 46 µM (active) in [5] and 26.5 µM (active) in [6]. The compound was called inactive in experiment [3], in [4], in experiment [7] and in experiment [8].

In the case of `CC(C)(COC(=O)c1ccccc1)COC(=O)c1ccccc1`, the compound was classed as inactive in experiment [1], in [4] and in [6]. Moreover, the AC50 in [2] was 100 µM (active); in experiment [3], 45.8 µM (active).

Turning to `NC(=O)c1ccccc1Cl`, the result in experiment [1], in [2], in experiment [4], in experiment [5], in [10] and in [7] was inactive. Further, the compound was classed as inactive in experiment [9]. Besides, the half-maximal activity concentration (AC50) in experiment [3] is 63.3 µM (active); in experiment [6] it was 62.6 µM (active).
